Measured values published in PubChem BioAssay (NCATS).
Inconclusive results are not listed. Active and inactive are the calls of the source. Unless noted, calls follow the shape of the dose curve; as a rule, active = well fitted curve in the direction sought with a large enough effect; inconclusive = small, poorly fitted or top-dose-only effect, or another doubt; inactive = no such curve, though single readings can be large; an effect the other way counts as inactive or inconclusive.

Key:
[1] = Cell Viability - BJ (AID 421; calls by dose curve;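 also: potency is read from the fitted curve at half-maximal effect; cells exposed to compound for 40 hours at 37 °C before readout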); conditions: BJ fibroblast viability, qHTS
Summary of the method: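 Cytotoxicity in human BJ foreskin fibroblasts is scored as loss of cellular ATP after a 40-hour exposure, measured by luciferase luminescence. Controls are DMSO and 100 uM tamoxifen.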

[2] = Cell Viability - Jurkat (AID 426;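 active = dose-dependent loss of cell ATP signal giving a full or clear fitted curve, ranked by lower potency value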;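 also: potency is read from the fitted curve at half-maximal effect; cells exposed to compound for 40 hours at 37 °C before ATP read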); conditions: qHTS
Summary of the method: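 Luminescent ATP read-out (CellTiter-Glo, 20 min at room temperature) after 40 hr compound exposure at 37 °C of Jurkat E6-1 cells, 5000/well. Decreased ATP taken as cytotoxicity; AC50 from standard Hill equation.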

[3] = Cell Viability - Hek293 (AID 427;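 active = compounds whose dose-response curve shows a full or clear partial loss of cell viability, called from curve shape rather than a numeric limit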;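 also: potency is read from the fitted curve at half-maximal effect; cells exposed to compound for 40 hours at 37 °C before reading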); conditions: qHTS
Summary of the method: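 qHTS, human embryonic kidney (adenovirus-transformed) cells; 40 hr cpd, 37 °C; CellTiter-Glo ATP luminescence. Norm: DMSO = 0, 100 uM tamoxifen = 100% inhibition. Hill-fit AC50.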

[4] = Cell Viability - HepG2 (AID 433; calls by dose curve;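 also: potency is read from the fitted curve at half-maximal effect; cells exposed to compound for 40 hours; potency for ATP loss meaning cytotoxicity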); conditions: qHTS
Summary of the method: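 Cytotoxicity read as ATP loss (CellTiter-Glo luminescence) after 40 hr compound exposure of HepG2, 1500 cells/well, 37 °C. AC50 by Hill equation; 0% set by DMSO, 100% inhibition by 100 uM tamoxifen.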

[5] = Cell Viability - MRC5 (AID 434; calls by dose curve;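 also: potency is read from the fitted curve at half-maximal effect; cells exposed to compound for 40 hours at 37 °C; potency reflects cytotoxicity seen as loss of intracellular ATP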); conditions: MRC5 lung fibroblast viability, qHTS
Summary of the method: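 AC50 values come from Hill-equation fits of intracellular ATP loss, measured by CellTiter-Glo luminescence. Normal lung fibroblasts (MRC5) had 40 hr compound treatment at 37 C, normalized between DMSO and 100 uM tamoxifen.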

[6] = Cell Viability - SK-N-SH (AID 435; calls by dose curve; also: potency is read from the fitted curve at half-maximal effect); conditions: SK-N-SH neuroblastoma cell viability qHTS
Summary of the method: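 qHTS cytotoxicity: CellTiter-Glo ATP luminescence after 40 h compound exposure of human neuroblastoma SK-N-SH cells at 37 °C. AC50 derived by Hill-equation fitting, with DMSO as basal and 100 uM tamoxifen as full inhibition.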

[7] = target: Mitogen-activated protein kinase 10 (Mus musculus) (UniProt Q61831); test: JNK3 AlphaScreen Assay (AID 530; active = well fitted curve in either direction with a large enough effect, not every such curve was filed as active;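 also: kinase came from lysate of stimulated human HepG2 cells; signal reports phosphorylation of biotinylated GST-cJun 1-79 at Ser73 with 10 µM ATP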); conditions: JNK3 lysate, c-Jun phosphorylation; series mostly up to 57.1 µM
Summary of the method: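 Kinase buffer: 20 mM Tris-HCl pH 7.6, 10 mM MgCl2, 1 mM DTT, 0.1 mM Na3VO4, 0.01% Tween-20; ATP 10 uM. Substrate biotin-GST-cJun(1-79), enzyme from activated HepG2 lysates. Detection by Ser73 phospho-antibody AlphaScreen.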

[8] = Cell Viability - N2a (AID 540); conditions: N2a mouse neuroblastoma cell viability; series mostly up to 92.2 µM; also: nearly all actives have a fitted effect of over 45% in size
Summary of the method: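 N2a mouse neuroblastoma, 1500 cells/well, 5 hr settle; compound 40 hr, 37 °C; CellTiter-Glo 20 min RT; luminescence; Hill-fit AC50.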

[9] = Cell Viability - NIH 3T3 (AID 541); conditions: NIH 3T3 cell viability, qHTS; series mostly up to 92.2 µM;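 also: cells exposed to compound for 40 hours; nearly all actives have a fitted effect of over 25% in size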
Summary of the method: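 qHTS format; 40 hr compound exposure, 37 °C; CellTiter-Glo luminescence (cellular ATP) read-out after 20 min at RT. Decrease in ATP = cytotoxicity; AC50 from standard Hill fit.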

[10] = Cell Viability - HUV-EC-C (AID 542); conditions: HUV-EC-C endothelial cell viability, qHTS; series mostly up to 92.2 µM;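 also: cells exposed to compound for 40 hours; nearly all actives have a fitted effect of over 35% in size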
Summary of the method: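 Luminescent ATP read-out (CellTiter-Glo, 20 min room temperature) after 40 hr compound treatment of HUV-EC-C cells at 37 °C. Concentration-response data fitted with the standard Hill equation to give AC50; tamoxifen and doxorubicin served as positive controls.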

[11] = Cell Viability - H-4-II-E (AID 543); conditions: H-4-II-E rat hepatoma viability; series mostly up to 92.2 µM;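 also: cells exposed to compound for 40 hours; nearly all actives have a fitted effect of over 35% in size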
Summary of the method: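 qHTS, rat hepatoma H-4-II-E, 1500 cells/well; 40 hr compound exposure, 37 °C; CellTiter-Glo ATP luminescence after 20 min RT; AC50 by standard Hill fit.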

[12] = Cell Viability - SH-SY5Y (AID 544); conditions: SH-SY5Y neuroblastoma cell viability; series mostly up to 92.2 µM;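 also: cells exposed to compound for 40 hours; nearly all actives have a fitted effect of over 55% in size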
Summary of the method: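 SH-SY5Y, 1500 cells/well, 5 hr pre-incubation 37 °C; cpd 40 hr 37 °C; CellTiter-Glo 20 min RT; luminescence (ATP) read. qHTS concentration-response, Hill fit → AC50. Tamoxifen, doxorubicin as positive controls.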

[13] = Cell Viability - Renal Proximal Tubule (AID 545); conditions: renal proximal tubule cells viability, primary cells of rat origin; series mostly up to 91.7 µM;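 also: cells exposed to compound for 40 hours; nearly all actives have a fitted effect of over 40% in size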
Summary of the method: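 Viability taken as intracellular ATP (CellTiter-Glo luminescence) after 40 hr, 37 °C compound treatment of primary proximal tubule cells from rat kidney, 1000 cells/well; Hill-equation fits of qHTS concentration-response data gave AC50.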

[14] = Cell Viability - Mesenchymal (AID 546); conditions: mesenchymal cells viability, qHTS; series mostly up to 91.7 µM;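 also: cells exposed to compound for 40 hours before reading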
Summary of the method: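 CellTiter-Glo luminescence (intracellular ATP, 20 min room temperature) after 40 hr compound exposure at 37 °C of 1000 glomerulus-derived human kidney mesenchymal cells/well; AC50 values obtained by fitting qHTS concentration-response data to the Hill equation.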

[15] = Cellular Toxicity (caspase-3) HepG2 (AID 654); conditions: HepG2 caspase-3 activation, luminescence, 0% = DMSO only, 100% = tamoxifen; series mostly up to 92.2 µM;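 also: cells exposed to compound for 16 hours before reading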
Summary of the method: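 Luminescent Caspase-Glo 3/7 readout after 16 hr compound exposure of human hepatocellular carcinoma HepG2 cells at 37 °C; qHTS concentration-response, normalized DMSO = 0%, 100 uM tamoxifen = 100%; AC50 by standard Hill equation.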

[16] = Cellular Toxicity (caspase-3) Jurkat (AID 655); conditions: Jurkat caspase-3 activation, luminescence, DMSO = 0%, tamoxifen = 100%; series mostly up to 92.2 µM;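 also: cells exposed to compound for 16 h at 37 °C before reading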
Summary of the method: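 Luminescent Caspase-Glo 3/7 read-out (20 min, room temperature) after 16 h compound treatment at 37 C of 5000 Jurkat cells per well. AC50 derived by Hill-equation fitting, scaled between DMSO basal and 100 uM tamoxifen stimulation.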

[17] = Cellular Toxicity (caspase-3) HUV-EC-C (AID 656); conditions: HUV-EC-C cells, caspase-3 activation (apoptosis), vehicle = 0, 100 µM tamoxifen = 100%; series mostly up to 92.2 µM
Summary of the method: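 Luminescent Caspase-Glo 3/7 readout after 16 h, 37 °C compound exposure of HUV-EC-C endothelial cells, 1000 per well, complete medium. AC50 derived by Hill fitting, with DMSO as baseline and 100 uM tamoxifen as full activation.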

[18] = Cellular Toxicity (caspase-3) SHSY5Y (AID 657); conditions: SH-SY5Y caspase-3 activation, DMSO zero, 10 µM staurosporine = 100%; series mostly up to 91.7 µM
Summary of the method: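 Luminescent Caspase-Glo 3/7 read-out, 1 hr room temperature, follows 16 hours of compound treatment of SH-SY5Y cells at 37 °C. Normalization: DMSO basal, 10 uM staurosporine as 100%; AC50 values from Hill-equation concentration-response fits.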

[19] = Cellular Toxicity (caspase-3) BJ (AID 658); conditions: BJ fibroblasts, luminescence, normalized: DMSO 0%, staurosporine 100%; series mostly up to 91.7 µM
Summary of the method: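 Caspase-Glo 3/7 luminescence, read 1 hr after reagent at room temperature, in normal BJ fibroblasts exposed 16 hours at 37 °C. AC50 values from Hill-equation concentration-response, scaled between DMSO basal and 10 uM staurosporine as 100%.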

[20] = Cellular Toxicity (caspase-3) MRC-5 (AID 659); conditions: MRC-5 cells, luminescence, normalized: DMSO 0%, 10 µM staurosporine 100%; series mostly up to 91.7 µM
Summary of the method: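 Luminescent Caspase-Glo 3/7 read-out (1 h, room temperature) after a 16 h, 37 °C compound exposure of MRC-5 lung fibroblasts at 1500 cells/well. Concentration-response AC50 from Hill equation; 0% DMSO, 100% 10 uM staurosporine.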

[21] = Cellular Toxicity (caspase-3) Mesangial (AID 660); conditions: mesangial cells, normalized: DMSO 0%, 100 µM tamoxifen 100%; series mostly up to 91.7 µM;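 also: combined caspase 3 and 7 activity read by Caspase-Glo luminescence; cells exposed to compound for 16 h before the caspase read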
Summary of the method: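 Luminescent Caspase-Glo 3/7 readout (aminoluciferin substrate cleavage, 20 min RT) after 16 h compound exposure at 37 °C of normal human mesangial cells. Signal increase normalized between DMSO basal and 100 uM tamoxifen; Hill-equation AC50.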

[22] = Cellular Toxicity (caspase-3) SK-N-SH (AID 661); conditions: SK-N-SH caspase-3 activation, qHTS, DMSO as zero, staurosporine as full; series mostly up to 91.7 µM
Summary of the method: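 Luminescent Caspase-Glo 3/7 read-out after 16 hr compound exposure of SK-N-SH neuroblastoma cells at 37 °C. Signal increase normalized to DMSO (basal) and 10 uM staurosporine (100%); AC50 from Hill equation fits of qHTS concentration-response data.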

[23] = Cellular Toxicity (caspase-3) H-4-II-E (AID 663); conditions: H-4-II-E rat hepatoma, scaled: DMSO 0%, 100 µM tamoxifen 100%; series mostly up to 92.2 µM;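 also: cells exposed to compound for 16 hr before readout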
Summary of the method: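 Caspase 3/7 activation measured by luminescent aminoluciferin substrate cleavage after 16 hr compound treatment of H-4-II-E cells in complete medium. Increase normalized between DMSO (basal) and 100 uM tamoxifen (100%); Hill-equation AC50 from concentration-response.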

Measured: Potency

CC(C)(c1cc(Br)c(O)c(Br)c1)c1cc(Br)c(O)c(Br)c1
inactive: [1] > 92 µM | [2] > 92 µM | [3] > 92 µM | [4] > 92 µM | [5] > 92 µM | [6] > 92 µM | [7] | [8] | [9] | [10] | [11] | [12] | [13] | [14] | [15] | [16] | [17] | [18] | [19] | [20] | [21] | [22] | [23]
